# From the supplement of paper PMC10037445
# Over roughly 2,900 compounds, “NF-kB SEAP reporter activity, fold change vs agonist alone” has its median near 0.99; the highest 2% begin near 2.6. The list comes from a sample in which the highest values are over-represented; it also holds similar structures and randomly drawn compounds.
# Columns and labels:
# [1] = tested on: RAW-Dual; assay: NF-kB SEAP reporter activity, fold change vs agonist alone; higher = enhanced NF-kB activity
# Method in brief: (§1)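 After 50 nL of library stock was delivered by pin tool to RAW-Dual macrophages (50,000 cells/well, DMEM, 384-well plates), a PRR agonist was added 1 h later and the plates were kept at 37 °C, 5% CO2. Twenty hours later, IRF was read from supernatant by QuantiLuc luminescence and NF-κB by QuantiBlue absorbance at 620 nm. Reporter activity is stated as fold change over agonist-alone wells. Wells with IncuCyte confluency under 70% of agonist controls in both mask sets were counted as cytotoxic.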
# [2] = tested on: RAW-Dual; assay: NF-kB SEAP reporter activity, fold change vs agonist alone; cytotoxicity flag (confluency mask): not cytotoxic; higher = enhanced NF-kB activity
# Method in brief: as §1
# [3] = tested on: RAW-Dual; assay: NF-kB SEAP reporter activity, fold change vs agonist alone; cytotoxicity flag (confluency mask): cytotoxic (confluency <70% of control); higher = enhanced NF-kB activity
# Method in brief: as §1
# [4] = library stock concentration (final ~1000-fold dilution): 10 mM, cytotoxicity flag (confluency mask): not cytotoxic, agonist: Imiquimod (TLR7) […]
# [5] = library stock concentration (final ~1000-fold dilution): 10 mM, cytotoxicity flag (confluency mask): not cytotoxic, agonist: MPLA (TLR4) […]
# [6] = agonist: ODN 1826 (TLR9) 0.5 ug/mL
# [7] = agonist: Pam2CSK4 (TLR2/6) 0.1 ug/mL
# [8] = agonist: Pam3CSK4 (TLR2/1) 0.1 ug/mL
# [9] = library stock concentration (final ~1000-fold dilution): 10 mM, cytotoxicity flag (confluency mask): cytotoxic (confluency <70% of control), agonist: Imiquimod (TLR7) […]
# [10] = library stock concentration (final ~1000-fold dilution): 10 mM, cytotoxicity flag (confluency mask): cytotoxic (confluency <70% of control), agonist: MPLA (TLR4) […]
# [11] = library stock concentration (final ~1000-fold dilution): 1 mM, cytotoxicity flag (confluency mask): not cytotoxic, agonist: Imiquimod (TLR7) […]
# [12] = library stock concentration (final ~1000-fold dilution): 1 mM, cytotoxicity flag (confluency mask): not cytotoxic, agonist: MPLA (TLR4) […]
smiles,measurement,setting,value
CC12CC(O)C3CC1(OC1OC(CO)C(O)C(O)C1O)C3(COC(=O)c1ccccc1)C(=O)O2 (stereo unspecified),NF-kB SEAP reporter activity,[1]; [4],0.925
same,NF-kB SEAP reporter activity,[1]; [5],1.04
CC12CC(O)C3CC1(OC1OC(CO)C(O)C(O)C1O)C3(COC(=O)c1ccccc1)C(=O)O2 (stereo unspecified) (library stock concentration (final ~1000-fold dilution): 10 mM),NF-kB SEAP reporter activity,[2]; agonist: LPS (TLR4) 0.1 ug/mL,1.33
same,NF-kB SEAP reporter activity,[2]; [6],0.943
same,NF-kB SEAP reporter activity,[2]; [7],1.11
same,NF-kB SEAP reporter activity,[2]; [8],1.16
CN(c1ncccc1CNc1nc(Nc2ccc3c(c2)CC(=O)N3)ncc1C(F)(F)F)S(C)(=O)=O.Cl (library stock concentration (final ~1000-fold dilution): 10 mM),NF-kB SEAP reporter activity,[3]; agonist: LPS (TLR4) 0.1 ug/mL,0.194
same,NF-kB SEAP reporter activity,[3]; [6],0.29
same,NF-kB SEAP reporter activity,[3]; [7],0.0618
same,NF-kB SEAP reporter activity,[3]; [8],0.135
CN(c1ncccc1CNc1nc(Nc2ccc3c(c2)CC(=O)N3)ncc1C(F)(F)F)S(C)(=O)=O.Cl,NF-kB SEAP reporter activity,[1]; [9],0.169
same,NF-kB SEAP reporter activity,[1]; [10],0.247
CC1OC(OC2C(CO)OC(OC3C(CO)OC(O)C(O)C3O)C(O)C2O)C(O)C(O)C1NC1C=C(CO)C(O)C(O)C1O (stereo unspecified),NF-kB SEAP reporter activity,[1]; [4],0.983
same,NF-kB SEAP reporter activity,[1]; [5],0.951
CC1OC(OC2C(CO)OC(OC3C(CO)OC(O)C(O)C3O)C(O)C2O)C(O)C(O)C1NC1C=C(CO)C(O)C(O)C1O (stereo unspecified) (library stock concentration (final ~1000-fold dilution): 10 mM),NF-kB SEAP reporter activity,[2]; agonist: LPS (TLR4) 0.1 ug/mL,1.19
same,NF-kB SEAP reporter activity,[2]; [6],1.03
same,NF-kB SEAP reporter activity,[2]; [7],1.02
same,NF-kB SEAP reporter activity,[2]; [8],1.06
CCOC(=O)c1cnc2ccc(-c3cncc(NS(=O)(=O)c4ccccc4)c3)cn12 (library stock concentration (final ~1000-fold dilution): 10 mM),NF-kB SEAP reporter activity,[3]; agonist: LPS (TLR4) 0.1 ug/mL,7.43
same,NF-kB SEAP reporter activity,[3]; [6],2.4
same,NF-kB SEAP reporter activity,[3]; [7],1.68
same,NF-kB SEAP reporter activity,[3]; [8],3.96
CCOC(=O)c1cnc2ccc(-c3cncc(NS(=O)(=O)c4ccccc4)c3)cn12,NF-kB SEAP reporter activity,[1]; [9],1.31
same,NF-kB SEAP reporter activity,[1]; [10],2.94
Nc1nc2cc(-c3ccc4ncc(C(=O)N5CCOCC5)n4c3)ccc2o1 (library stock concentration (final ~1000-fold dilution): 10 mM),NF-kB SEAP reporter activity,[2]; agonist: LPS (TLR4) 0.1 ug/mL,0.841
same,NF-kB SEAP reporter activity,[2]; [6],1.02
same,NF-kB SEAP reporter activity,[2]; [7],0.774
same,NF-kB SEAP reporter activity,[2]; [8],0.811
Nc1nc2cc(-c3ccc4ncc(C(=O)N5CCOCC5)n4c3)ccc2o1,NF-kB SEAP reporter activity,[1]; [4],1.09
same,NF-kB SEAP reporter activity,[1]; [5],1.09
Cn1c(-c2ccccc2C(F)(F)F)nnc1C12CCC(c3noc(C4CC(F)(F)C4)n3)(CC1)CC2,NF-kB SEAP reporter activity,[1]; [4],0.868
same,NF-kB SEAP reporter activity,[1]; [5],1.3
Cn1c(-c2ccccc2C(F)(F)F)nnc1C12CCC(c3noc(C4CC(F)(F)C4)n3)(CC1)CC2 (library stock concentration (final ~1000-fold dilution): 10 mM),NF-kB SEAP reporter activity,[2]; agonist: LPS (TLR4) 0.1 ug/mL,1.22
same,NF-kB SEAP reporter activity,[2]; [6],0.41
same,NF-kB SEAP reporter activity,[2]; [7],0.827
same,NF-kB SEAP reporter activity,[2]; [8],1.16
CCCCCCOC(=O)c1cc(=O)c(O)c2c(O)c(O)c(OC)cc2c1,NF-kB SEAP reporter activity,[1]; [11],1.03
same,NF-kB SEAP reporter activity,[1]; [12],1.23
CCCCCCOC(=O)c1cc(=O)c(O)c2c(O)c(O)c(OC)cc2c1 (library stock concentration (final ~1000-fold dilution): 1 mM),NF-kB SEAP reporter activity,[2]; agonist: LPS (TLR4) 0.1 ug/mL,1.14
same,NF-kB SEAP reporter activity,[2]; [6],0.931
same,NF-kB SEAP reporter activity,[2]; [7],0.872
same,NF-kB SEAP reporter activity,[2]; [8],0.85
CCOC(=O)C1=Cc2ccc(C(F)(F)C(F)(F)F)cc2N=C(N)C1 (library stock concentration (final ~1000-fold dilution): .1 mM),NF-kB SEAP reporter activity,[2]; agonist: LPS (TLR4) 0.1 ug/mL,1.34
same,NF-kB SEAP reporter activity,[2]; [6],1.25
same,NF-kB SEAP reporter activity,[2]; [7],1.09
same,NF-kB SEAP reporter activity,[2]; [8],1.17
CCOC(=O)C1=Cc2ccc(C(F)(F)C(F)(F)F)cc2N=C(N)C1,NF-kB SEAP reporter activity,"[1]; library stock concentration (final ~1000-fold dilution): .1 mM, cytotoxicity flag (confluency mask): not cytotoxic, agonist: Imiquimod (TLR7) […]",0.718
same,NF-kB SEAP reporter activity,"[1]; library stock concentration (final ~1000-fold dilution): .1 mM, cytotoxicity flag (confluency mask): not cytotoxic, agonist: MPLA (TLR4) […]",1.18
CCCN(CCC)C(=O)C1=Cc2ccc(-c3ccc(C(=O)N4CCCC4)cc3)cc2N=C(N)C1,NF-kB SEAP reporter activity,[1]; [11],1.22
same,NF-kB SEAP reporter activity,[1]; [12],1.82
CCCN(CCC)C(=O)C1=Cc2ccc(-c3ccc(C(=O)N4CCCC4)cc3)cc2N=C(N)C1 (library stock concentration (final ~1000-fold dilution): 1 mM),NF-kB SEAP reporter activity,[2]; agonist: LPS (TLR4) 0.1 ug/mL,2.58
same,NF-kB SEAP reporter activity,[2]; [6],1.07
same,NF-kB SEAP reporter activity,[2]; [7],1.16
same,NF-kB SEAP reporter activity,[2]; [8],1.26
Cl.Nc1ccn(C2OC(CO)C(O)C2O)c(=O)n1 (stereo unspecified),NF-kB SEAP reporter activity,[1]; [4],1.72
same,NF-kB SEAP reporter activity,[1]; [5],1.42
Cl.Nc1ccn(C2OC(CO)C(O)C2O)c(=O)n1 (stereo unspecified) (library stock concentration (final ~1000-fold dilution): 10 mM),NF-kB SEAP reporter activity,[2]; agonist: LPS (TLR4) 0.1 ug/mL,0.959
same,NF-kB SEAP reporter activity,[2]; [6],1.65
same,NF-kB SEAP reporter activity,[2]; [7],1.16
same,NF-kB SEAP reporter activity,[2]; [8],1.35
C=C1CC[C@@H]2[C@](C)(CO)[C@H](O)CC[C@@]2(C)[C@@H]1/C=C/C1=CCOC1=O (library stock concentration (final ~1000-fold dilution): 10 mM),NF-kB SEAP reporter activity,[2]; agonist: LPS (TLR4) 0.1 ug/mL,0.755
same,NF-kB SEAP reporter activity,[2]; [6],0.721
same,NF-kB SEAP reporter activity,[2]; [7],0.5
same,NF-kB SEAP reporter activity,[2]; [8],0.597
C=C1CC[C@@H]2[C@](C)(CO)[C@H](O)CC[C@@]2(C)[C@@H]1/C=C/C1=CCOC1=O,NF-kB SEAP reporter activity,[1]; [4],0.706
same,NF-kB SEAP reporter activity,[1]; [5],0.901
Cl.Cl.O=c1cc(CN2CCOCC2)occ1OCCCCCSc1ccnc2cc(C(F)(F)F)ccc12,NF-kB SEAP reporter activity,[1]; [9],0.953
same,NF-kB SEAP reporter activity,[1]; [10],0.895
Cl.Cl.O=c1cc(CN2CCOCC2)occ1OCCCCCSc1ccnc2cc(C(F)(F)F)ccc12 (library stock concentration (final ~1000-fold dilution): 10 mM),NF-kB SEAP reporter activity,[3]; agonist: LPS (TLR4) 0.1 ug/mL,0.81
same,NF-kB SEAP reporter activity,[3]; [6],0.603
same,NF-kB SEAP reporter activity,[3]; [7],0.59
same,NF-kB SEAP reporter activity,[3]; [8],0.529
Fc1ccc(CNc2ncnc3ccc(F)cc23)cc1 (library stock concentration (final ~1000-fold dilution): 10 mM),NF-kB SEAP reporter activity,[2]; agonist: LPS (TLR4) 0.1 ug/mL,2.47
same,NF-kB SEAP reporter activity,[2]; [6],1.19
same,NF-kB SEAP reporter activity,[2]; [7],1.06
same,NF-kB SEAP reporter activity,[2]; [8],1.25
